Measured values: PubChem BioAssay (NCI)
This is part of a sample that, as a whole, favours compounds with a hit. Of some 79,000 tested, about 15% had one in any assay. Active and inactive are the calls of the source. No stated cut-off is given here; in the data, active means growth inhibition above about 70%; inactive means the rest.

Assays:
[1] = NCI Yeast Anticancer Drug Screen. Data for the mec2-1 strain (AID 157); conditions: S. cerevisiae mec2-1 strain, stronger effect = higher value
Outline: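 Each compound was tested on mec2-1 yeast, a strain altered in DNA damage repair or cell cycle control. Growth inhibition is reported relative to vehicle.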

[2] = NCI Yeast Anticancer Drug Screen. Data for the rad14 strain (AID 159);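 further: 0% = growth of vehicle-treated control cultures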; conditions: S. cerevisiae rad14 strain growth inhibition, stronger effect = higher value
Outline: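 Screen for anticancer potential: a yeast strain altered in DNA damage repair is grown with compound, and reduced growth is quantified against vehicle controls.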

[3] = NCI Yeast Anticancer Drug Screen. Data for the sgs1 mgt1 strain (AID 161);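 further: 0% = growth of cultures given vehicle only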; conditions: S. cerevisiae sgs1 mgt1 strain, stronger effect = higher value
Outline: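 Inhibition of yeast growth, normalised to vehicle-treated controls, is reported for a strain bearing genetic alterations in DNA damage repair.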

[4] = NCI Yeast Anticancer Drug Screen. Data for the CLN2oe strain (AID 163);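 further: 0% = growth of vehicle-only control cultures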; conditions: S. cerevisiae CLN2oe strain, stronger effect = higher value
Outline: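 First, the altered yeast strain was treated with each compound; second, its growth was measured; finally, inhibition was derived by comparison with vehicle controls.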

[5] = NCI Yeast Anticancer Drug Screen. Data for the cln2 rad14 strain (AID 165);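 further: 0% = growth equal to vehicle treated cultures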; conditions: S. cerevisiae cln2 rad14 strain, stronger effect = higher value
Outline: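 Test compounds were added to cln2 rad14 yeast cultures; inhibition of growth was then determined by comparison with vehicle treatment.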

[6] = NCI Yeast Anticancer Drug Screen. Data for the bub3 strain (AID 167); conditions: S. cerevisiae bub3 mutant strain, stronger effect = higher value
Outline: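 Screening used yeast with an engineered genetic alteration affecting cell cycle control. Compound-exposed cultures were compared with vehicle cultures, and reduced growth was taken as inhibition.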

[7] = NCI Yeast Anticancer Drug Screen. Data for the wt2 strain (AID 169);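 further: 0% = growth of vehicle-treated yeast cultures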; conditions: S. cerevisiae wt2 strain growth inhibition, stronger effect = higher value
Outline: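 The panel's yeast strains carry defined changes in DNA repair or cell cycle genes. Each strain is grown with compound, and growth loss is scored relative to vehicle.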

[8] = NCI Yeast Anticancer Drug Screen. Data for the mlh1 strain (AID 171);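 further: 0% = growth of vehicle-treated control cultures of the same strain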; conditions: S. cerevisiae mlh1 strain growth inhibition, stronger effect = higher value
Outline: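 Inhibition values reflect reduced yeast growth in the presence of compound, referenced to vehicle controls, using a strain chosen for its alteration in DNA repair or cell cycle control.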

[9] = NCI Yeast Anticancer Drug Screen. Data for the sgs1 strain (AID 173);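 further: 0% = growth of vehicle-only control cultures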; conditions: S. cerevisiae sgs1 mutant, stronger effect = higher value
Outline: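 Vehicle-treated cultures served as reference for growth inhibition of a yeast strain altered in DNA damage repair or cell cycle control after compound exposure.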

[10] = NCI Yeast Anticancer Drug Screen. Data for the rad18 strain (AID 177); conditions: S. cerevisiae rad18 mutant growth inhibition, stronger effect = higher value
Outline: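 Steps: expose repair-mutant yeast to compound; measure growth; express as inhibition relative to vehicle control.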

[11] = NCI Yeast Anticancer Drug Screen. Data for the rad52 strain (AID 147);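 further: 0% = growth of vehicle-treated control cultures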; conditions: S. cerevisiae rad52 mutant growth inhibition, stronger effect = higher value
Outline: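 Inhibition of yeast growth, referenced to vehicle controls, was the measured output for a strain with defective DNA damage repair.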

[12] = NCI Yeast Anticancer Drug Screen. Data for the wt1 strain (AID 149);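 further: 0% = growth of vehicle-treated wt1 cultures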; conditions: S. cerevisiae wt1 strain (SPY 50644) growth inhibition, stronger effect = higher value
Outline: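 Using yeast strain wt1, compound-induced growth inhibition was determined against vehicle-treated cultures.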

[13] = NCI Yeast Anticancer Drug Screen. Data for the rad50EPP+ strain (AID 151);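 further: 0% = growth of vehicle-treated control cultures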; conditions: S. cerevisiae rad50 mutant strain, stronger effect = higher value
Outline: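 Genetically defined yeast (rad50EPP+, DNA damage repair alteration) is grown with compound, and inhibition of growth is expressed relative to vehicle-treated controls.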

[14] = NCI Yeast Anticancer Drug Screen. Data for the mgt1 strain (AID 153); conditions: S. cerevisiae mgt1 mutant growth inhibition, stronger effect = higher value
Outline: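 In the mgt1 strain, test compounds were added and growth inhibition was determined relative to vehicle-treated controls.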

[15] = NCI Yeast Anticancer Drug Screen. Data for the rad50 strain (AID 155);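 further: 0% = growth of vehicle-only cultures of the same strain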; conditions: S. cerevisiae rad50 strain growth inhibition, stronger effect = higher value
Outline: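 Relative growth inhibition (compound vs vehicle) was measured in yeast with a defined repair-gene alteration.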

[16] = NCI Yeast Anticancer Drug Screen. Data for the mlh1 rad18 strain (AID 175); conditions: S. cerevisiae mlh1 rad18 strain growth inhibition, stronger effect = higher value
Outline: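 Inhibition values reflect reduced growth of mutant yeast versus vehicle-treated controls following compound exposure; the mutations affect DNA damage repair.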

[17] = at 5.0 µM (retest, dose inferred, filed as 0.5)
[18] = at 50.0 µM (retest, dose inferred, filed as 5.0)

Measured: growth inhibition

COc1ccc(N)c2c1C(=O)c1ccccc1C2=O
inactive: [1]; [17] 47% | [1]; at 11.0 µM 12% | [1]; at 33.0 µM 40% | [1]; [18] 56% | [1]; at 50.0 µM 32.1% | [2]; at 1.2 µM -6% | [2]; at 3.7 µM -23% | [2]; at 11.0 µM 2% | [2]; at 33.0 µM 29% | [3]; [17] -15% | [3]; at 50.0 µM 62.5% | [4]; at 1.2 µM -2% | [4]; at 3.7 µM 6% | [4]; at 11.0 µM 17% | [4]; at 33.0 µM 34% | [5]; [17] 62% | [5]; at 50.0 µM 32.5% | [6]; at 1.2 µM -25% | [6]; at 3.7 µM -24% | [6]; [17] 41% | [6]; at 11.0 µM -32% | [6]; at 33.0 µM 19% | [6]; at 50.0 µM 49% | [7]; at 1.2 µM -11% | [7]; at 3.7 µM -11% | [7]; at 11.0 µM -6% | [7]; at 33.0 µM 42% | [8]; at 1.2 µM -5% | [8]; at 3.7 µM -9% | [8]; at 11.0 µM 1% | [8]; at 33.0 µM 46% | [9]; at 1.2 µM -6% | [9]; at 3.7 µM -6% | [9]; at 11.0 µM 6% | [9]; at 33.0 µM 68% | [10]; at 1.2 µM -20% | [10]; at 3.7 µM -12% | [10]; at 11.0 µM -10% | [10]; at 33.0 µM 54%
active: [1]; at 100.0 µM 81% | [2]; at 100.0 µM 93% | [3]; [18] 79% | [4]; at 100.0 µM 89% | [5]; [18] 71% | [6]; [18] 72% | [6]; at 100.0 µM 93% | [7]; at 100.0 µM 93% | [8]; at 100.0 µM 94% | [9]; at 100.0 µM 96% | [10]; at 100.0 µM 93%

N#C/C(=C/N1C(=O)/C(=C/c2ccc([N+](=O)[O-])cc2)SC1=S)c1nc2ccccc2s1
active: [11]; at 100.0 µM 77% | [13]; at 33.0 µM 86% | [13]; at 100.0 µM 87% | [15]; at 50.0 µM 87.3% | [15]; at 100.0 µM 79% | [1]; at 50.0 µM 81.7% | [2]; at 100.0 µM 84% | [3]; at 50.0 µM 85.6% | [6]; at 50.0 µM 86% | [7]; at 100.0 µM 75% | [8]; at 100.0 µM 82% | [9]; at 100.0 µM 82% | [16]; at 50.0 µM 87.8% | [10]; at 100.0 µM 82%
inactive: [11]; at 1.2 µM 5% | [11]; at 3.7 µM 9% | [11]; at 11.0 µM 18% | [11]; at 33.0 µM 36% | [12]; at 1.2 µM 4% | [12]; at 3.7 µM 5% | [12]; at 11.0 µM 7% | [12]; at 33.0 µM 18% | [12]; at 100.0 µM 59% | [13]; at 1.2 µM 19% | [13]; at 3.7 µM 45% | [13]; at 11.0 µM 69% | [14]; at 1.2 µM 1% | [14]; at 3.7 µM 3% | [14]; at 11.0 µM 5% | [14]; at 33.0 µM 11% | [14]; at 100.0 µM 66% | [15]; at 1.2 µM -2% | [15]; at 3.7 µM -6% | [15]; [17] -4% | [15]; at 11.0 µM 0% | [15]; at 33.0 µM 40% | [15]; [18] 23% | [1]; at 1.2 µM 9% | [1]; at 3.7 µM 11% | [1]; [17] -1% | [1]; at 11.0 µM 18% | [1]; at 33.0 µM 34% | [1]; [18] 16% | [1]; at 100.0 µM 67% | [2]; at 1.2 µM 3% | [2]; at 3.7 µM 4% | [2]; at 11.0 µM 13% | [2]; at 33.0 µM 40% | [3]; [17] 7% | [3]; [18] 48% | [4]; at 1.2 µM 8% | [4]; at 3.7 µM -1% | [4]; at 11.0 µM 3% | [4]; at 33.0 µM 16% | [4]; at 100.0 µM 55% | [5]; [17] -16% | [5]; [18] 30% | [5]; at 50.0 µM 61.1% | [6]; at 1.2 µM -2% | [6]; at 3.7 µM 4% | [6]; [17] -18% | [6]; at 11.0 µM 9% | [6]; at 33.0 µM 26% | [6]; [18] 34% | [6]; at 100.0 µM 63% | [7]; at 1.2 µM 1% | [7]; at 3.7 µM 4% | [7]; at 11.0 µM 8% | [7]; at 33.0 µM 31% | [8]; at 1.2 µM 5% | [8]; at 3.7 µM 6% | [8]; at 11.0 µM 13% | [8]; at 33.0 µM 37% | [9]; at 1.2 µM 11% | [9]; at 3.7 µM 18% | [9]; at 11.0 µM 30% | [9]; at 33.0 µM 61% | [16]; [17] 13% | [16]; [18] 55% | [10]; at 1.2 µM 19% | [10]; at 3.7 µM 33% | [10]; at 11.0 µM 48% | [10]; at 33.0 µM 69%

Nc1nc(N)c2cc(Sc3ccc4ccccc4c3)ccc2n1
inactive: [11]; at 1.2 µM 28% | [11]; at 3.7 µM 69% | [12]; at 1.2 µM 1% | [12]; at 3.7 µM 10% | [12]; at 11.0 µM 44% | [13]; at 1.2 µM 17% | [13]; at 3.7 µM 31% | [13]; at 11.0 µM 31% | [13]; at 33.0 µM 65% | [13]; at 100.0 µM 63% | [14]; at 1.2 µM -23% | [14]; at 3.7 µM 12% | [15]; at 1.2 µM -8% | [15]; at 3.7 µM 43% | [15]; [17] 55% | [1]; at 1.2 µM -13% | [1]; at 3.7 µM 61% | [2]; at 1.2 µM -13% | [2]; at 3.7 µM -2% | [2]; at 11.0 µM 69% | [3]; [17] 62% | [4]; at 1.2 µM 2% | [4]; at 3.7 µM 9% | [4]; at 11.0 µM 50% | [5]; [17] 10% | [6]; at 1.2 µM -21% | [6]; at 3.7 µM -4% | [6]; [17] 30% | [7]; at 1.2 µM -18% | [7]; at 3.7 µM 25% | [7]; at 11.0 µM 69% | [8]; at 1.2 µM -11% | [8]; at 3.7 µM 22% | [9]; at 1.2 µM 3% | [9]; at 3.7 µM 38% | [16]; [17] 60% | [10]; at 1.2 µM -6% | [10]; at 3.7 µM 27%
active: [11]; at 11.0 µM 92% | [11]; at 33.0 µM 96% | [11]; at 100.0 µM 92% | [12]; at 33.0 µM 86% | [12]; at 100.0 µM 89% | [14]; at 11.0 µM 74% | [14]; at 33.0 µM 93% | [14]; at 100.0 µM 94% | [15]; at 11.0 µM 90% | [15]; at 33.0 µM 95% | [15]; [18] 98% | [15]; at 50.0 µM 88.1% | [15]; at 100.0 µM 92% | [1]; [17] 79% | [1]; at 11.0 µM 94% | [1]; at 33.0 µM 95% | [1]; [18] 99% | [1]; at 50.0 µM 91.3% | [1]; at 100.0 µM 95% | [2]; at 33.0 µM 96% | [2]; at 100.0 µM 94% | [3]; [18] 97% | [3]; at 50.0 µM 89% | [4]; at 33.0 µM 85% | [4]; at 100.0 µM 89% | [5]; [18] 85% | [5]; at 50.0 µM 86.7% | [6]; at 11.0 µM 74% | [6]; at 33.0 µM 94% | [6]; [18] 97% | [6]; at 50.0 µM 85.8% | [6]; at 100.0 µM 93% | [7]; at 33.0 µM 87% | [7]; at 100.0 µM 92% | [8]; at 11.0 µM 79% | [8]; at 33.0 µM 95% | [8]; at 100.0 µM 93% | [9]; at 11.0 µM 80% | [9]; at 33.0 µM 94% | [9]; at 100.0 µM 91% | [16]; [18] 96% | [16]; at 50.0 µM 83.8% | [10]; at 11.0 µM 78% | [10]; at 33.0 µM 93% | [10]; at 100.0 µM 93%
